# Source: PubChem
# Shown are actives, neighbours in structure and some others; about 7.9% of the full set was active somewhere.
# HT1080 IDH1KD tx: toxicity to HT-1080 IDH1 knockdown cells (counter line). HT-1080 IDH1 knockdown viability, ATP luminescence, 48 h. Potency, µM (top dose mostly 46.1 µM), actives largely listed as cytotoxic. actives 2% (n = 360,000)
#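 Cytotoxicity counter-line: IDH1KD HT-1080, 48 h, CellTiter-Glo. Curves classed by r2, magnitude and activity.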
# KB-3-1 tox: KB-3-1 parental cell cytotoxicity. Potency, µM (doses to about 46.1 µM), actives largely listed as cytotoxic. actives 1.4% (n = 400,000). KB-3-1 viability, CellTiter-Glo ATP luminescence, 72 h; also: nearly all actives have a fitted effect of over 60% in size
#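 Cells are dispensed, compounds pinned in, plates held at 37 °C for 72 h, then CellTiter-Glo is added and luminescence read after 10 minutes. Cell line: parental KB-3-1 in phenol-red-free DMEM, 10% FBS.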
# MCF10A rerep: induces DNA re-replication in MCF 10a normal breast cells. MCF 10A DNA re-replication, Hoechst nuclear intensity, 48 h. Potency, µM (series often up to 46.1 µM), actives largely listed as activators. actives 2.9% (n = 350,000); also: nearly all actives have a fitted effect of over 50% in size
# SW480 rereplic: induces DNA re-replication in SW480 colon adenocarcinoma cells. SW480 DNA re-replication, Hoechst DNA content imaging, 48 h. Potency, µM (titrated, usually from 46.1 µM), most hits filed as activators. actives 1.8% (n = 340,000). AID 624297; also: nearly all actives have a fitted effect of over 55% in size
#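 Image-based read-out: total Hoechst fluorescence of nuclei (405 nm excitation, 500-530 nm emission), with hits raising the fraction of high-intensity nuclei. SW480 colon cells incubated 48 hr with compounds at 37 C.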
# HT1080NT lethal: kills 2HG-producing HT-1080-NT fibrosarcoma cells; HT-1080-NT fibrosarcoma viability, CellTiter-Glo ATP luminescence, 48 h; Potency, µM (doses to about 46.1 µM), usual class: cytotoxic; actives 1.6% (n = 360,000);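 also: NT is the 2HG producing partner of a matched IDH1 knockdown line; nearly all actives have a fitted effect of over 55% in size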
#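 Viability by CellTiter-Glo luminescence after 48 h compound exposure at 37C of HT-1080-NT cells (750/well, RPMI, 5% FBS). % activity scaled between DMSO wells and medium-only wells, then curve-fitted and categorized by curve class.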
# KB-V1 MDR tox: KB-V1 MDR subline cytotoxicity; actives 3.4% (n = 400,000); KB-V1 MDR cells viability, CellTiter-Glo, 72 h; Potency, µM (series often up to 46.1 µM), actives largely listed as cytotoxic; also: nearly all actives have a fitted effect of over 60% in size
#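 KB-V1, DMEM (no phenol red) + 10% FBS; cpd pin-transferred, titration series; 72 h, 37 degrees C; CellTiter-Glo, luminescence. Data normalized, curve-fit.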
# Numbers stand for hits; . = inactive; ? = inconclusive; / = no result shown; ! = a repeat was not active; [ ] = another dose, or the depositor's remark. Calls follow the shape of the dose curve; as a rule, active = well fitted curve in the direction sought with a large enough effect; inconclusive = small, poorly fitted or top-dose-only effect, or another doubt; inactive = no such curve, though single readings can be large; an effect the other way counts as inactive or inconclusive.
SMILES,HT1080 IDH1KD tx,KB-3-1 tox,MCF10A rerep,SW480 rereplic,HT1080NT lethal,KB-V1 MDR tox
CN(C)c1ccc(CN2CCC(C(=O)NC(c3ccc(F)cc3)c3ccc4ccccc4n3)CC2)cc1 (configuration not stated),?,?,/,/,15µM,.
Cn1c(=O)c2c(nc(NCC3CCCC(CN)C3)n2Cc2ccc(Cl)cc2Cl)n(C)c1=O (configuration not stated),.,?,?,4.11µM,?,?
CC(NC(C)c1ccccc1Cl)C(=O)Nc1cccc(S(=O)(=O)N2CCCCC2)c1 (configuration not stated),?,.,.,.,.,?
Cc1cccc(CN2CCN(C(c3ccccc3)c3ccc(Cl)cc3)CC2)c1 (configuration not stated),?,.,23µM,.,?,?
Cn1c(CN2CCOCC2)nnc1SCC(=O)Nc1ccc2c(c1)OCCO2,.,.,.,.,.,.
O=C(Nc1ccc2c(c1)N(S(=O)(=O)c1cccs1)CCC2)c1c(F)cccc1F,.,.,.,.,.,.
COc1cc2c(cc1OC)C(c1ccc(F)cc1)N(c1ccccc1)C(=O)C2 (configuration not stated),/,.,/,/,/,.
C/C(CC(=O)Nc1ccc(C)c(Cl)c1)=N\NC(=O)Cc1ccccc1,.,.,.,.,.,?
Fc1ccc(/C=N/n2c(C3CCCCC3)n[nH]c2=S)cc1,.,.,?,.,.,.
CC(=O)c1cc(Cl)ccc1OCc1cccc(S(=O)(=O)N2CCOCC2)c1,.,.,.,.,.,18.4µM
Cn1c(=O)c2c(nc(CN3CCN(c4ccccc4)CC3)n2Cc2ccccc2Cl)n(C)c1=O,.,?,?,?,.,8.2µM
O=S(=O)(CCNCCc1ccccc1)NCc1ccccc1,.,.,.,.,.,.
Cc1ccc(C)c(N2CCN(C(=O)C3CCC(CNS(=O)(=O)c4ccc(Br)s4)CC3)CC2)c1 (configuration not stated),/,.,/,/,/,.
CCC(CC)C(=O)Nc1cccc(-c2nc3cccnc3s2)c1C,/,.,/,/,/,.
COc1ccc(C(=O)CCN2CCN(c3ccccc3F)CC2)cc1,?,.,5.8µM,?,?,.
CCOc1ccc(NC(=O)CSc2oc(-c3ccco3)nc2S(=O)(=O)c2ccccc2)cc1,/,.,/,/,/,.
Cc1ccc(OCC(=O)NC(=S)Nc2cccc(NC(=O)c3ccc(Cl)cc3Cl)c2)cc1,.,.,.,.,.,?
CCc1ccc(N2CC(C(=O)Nc3ccc(OC)c(S(=O)(=O)N4CCOCC4)c3)CC2=O)cc1 (configuration not stated),.,.,/,/,.,.
CCOC(=O)c1c(C=O)c(C)n(Cc2ccccc2)c1C,.,.,.,.,.,.
Cc1ccc(S(=O)(=O)Nc2cccc(-c3ccc(N4CCC(C)CC4)nn3)c2)s1,/,.,/,/,/,.
Cc1ccc2oc(=O)c(S(=O)(=O)c3ccc(C(C)(C)C)cc3)cc2c1,/,.,/,/,/,.
Cc1ccc(NC(=O)CN2CCN(C3CCCCC3)C(=O)C2=O)cc1,/,.,/,/,/,.
CC(C)C[C@@H](CN1CCC[C@@H]1CN1C(=S)NC[C@@H]1Cc1ccccc1)N1C[C@H](Cc2ccc(O)cc2)N(CC2CCCCCC2)C1=S,18µM,?,/,/,?,?
COc1ccccc1N=Cc1c(C)c(C#N)c2[nH]c3ccccc3n2c1=O,.,.,?,.,.,.
COc1ccc(-c2csc(NC(C)=O)n2)cc1OC,.,.,.,.,.,.
SMILES,HT1080 IDH1KD tx,KB-3-1 tox,MCF10A rerep,SW480 rereplic,HT1080NT lethal,KB-V1 MDR tox
O=C(CN1CCN(C(=O)c2ccc(OCc3cn4ccccc4n3)cc2)CC1)Nc1cccc(F)c1,.,.,.,.,7.3µM,.
CC(=O)N1NC(=Nc2ccccc2)SC1(C)C,.,.,.,.,.,18µM
CC(=O)/C=C/n1c(=S)oc2ccccc21,5.17µM,?,3.26µM,.,5.17µM,16.4µM
CC(C)CC(NC(=O)C1CCC(C)CC1)C(=O)OCC(=O)c1ccc(Cl)cc1 (configuration not stated),/,.,/,/,/,.
CCOC(=O)N1CCN(S(=O)(=O)c2ccc(C(=O)NNc3nc4cc(C)cc(C)c4s3)cc2)CC1,?,4.1µM,?,?,?,.
Cc1csc(NC(=O)CSc2nnc(-c3ccoc3C)n2C(C)c2ccccc2)n1 (configuration not stated),.,.,?,15µM,.,.
COc1ccc(-c2cc3c(nn2)-c2ccccc2C3=O)cc1,.,?,.,.,.,7.31µM
CSCCC(C(=O)NC1CCCC1)n1c(C2CCCC2)nc2ccccc21 (configuration not stated),.,?,/,/,.,?
CCc1ccc(-n2c(=O)c3c4c(sc3n(CC(=O)c3ccc(Br)cc3)c2=O)CCC4)cc1,/,.,/,/,/,.
CCNc1ccc(C(=O)OCC)cc1NC(=O)c1cccc(N(C)C)c1,?,?,.,.,1.78µM,?
COc1ccc2cc1Oc1ccc(cc1)C[C@H]1c3c(cc4c(c3Oc3cc5c(cc3OC)CCN(C)[C@@H]5C2)OCO4)CCN1C,20.6µM,?,?,?,16.4µM,?
CS(=O)(=O)c1ccc(S(=O)CC(=O)Oc2ccc(Cl)cc2)c([N+](=O)[O-])c1 (configuration not stated),18µM,21µM,4.6µM,6.5µM,23µM,?
CCN(CC)S(=O)(=O)c1cc(NC(=O)C(C)N(C)CC(=O)Nc2c(C)cccc2C)ccc1C (configuration not stated),.,?,.,.,.,5.2µM
CCCN(CCC)S(=O)(=O)c1ccc(C(=O)N2CCCc3ccccc32)cc1,.,?,23µM,?,.,?
Brc1ccc2c(c1)C(c1cccs1)=NNC(c1cccnc1)=N2,.,.,.,.,.,20.6µM
Cc1ccc(CN2CCCn3nc(C(=O)NCc4cc(C)ccc4C)cc3C2=O)cc1,/,.,/,/,/,.
CN(C(=O)COc1ccccc1C(=O)Nc1ccccc1)c1ccccc1,/,.,/,/,/,.
CC(C)Oc1cc(F)ccc1-c1cc(C(=O)Nc2cccc(C(F)(F)F)c2)[nH]n1,?,?,/,/,16µM,?
COCCCn1c(=N)c(C(=O)NC2CCCC2)cc2c(=O)n3cccc(C)c3nc21,/,.,/,/,/,.
C=C1NN(CC2CC2)C(=O)N1c1ccc(OCc2ccccc2)cc1,/,.,/,/,/,.
Clc1ccc(/C=C/c2ccc3ccccc3n2)cc1Cl,/,?,/,/,/,.
Cc1cc(C)n(-c2nnc(Nc3ccc(C)c(Cl)c3)c3ccccc23)n1,/,.,/,/,/,.
CCN1CCCc2cc(CN(CCN3CCOCC3)C(=S)Nc3cccc(C)c3)ccc21,.,?,.,.,.,.
O=S(Cc1ccc(Cl)cc1)c1ncc(CO)n1Cc1ccccc1 (configuration not stated),.,16µM,.,?,.,.
Cc1cccc(NC(=O)c2ccccc2SCc2ccc(F)cc2)n1,.,.,.,.,.,20.6µM
CC(C)C(=O)Nc1ccc(C(=O)c2ccccc2)cc1,.,.,.,.,.,13µM
